Measurements from PubChem BioAssay (EPA / NIEHS).
Results filed as inconclusive are left out. Some compounds were tested as several samples or in several runs, with calls that do not always agree. The source made the active and inactive calls. Rule for the calls, unless noted: active = hit-call score of the fitted dose curve at least 0.9, where 1 is the maximum; inconclusive = response in the unintended direction; inactive = score below 0.9.

Experiments:
[1] = ATG_VDRE_CIS: Attagene CIS-FACTORIAL HepG2 Assay for human Vitamin D Receptor Element (VDRE) (AID 2282968; active = hit-call score of the fitted dose curve at least 0.9, where 1 is the maximum; inactive = score below 0.9); conditions: HepG2 VDRE cis-reporter transcription, actives raise or lower the signal
Procedure, shortened: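 Measures endogenous factor activity through cis-element-driven reporter transcripts in transiently transfected HepG2. Cells are treated 24 h; reporter mRNA is quantified by RT-PCR and capillary electrophoresis; fitting is bidirectional.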

[2] = target: Nuclear receptor subfamily 1 group I member 3 (Homo sapiens) (UniProt Q14994); assay: ATG_CAR_TRANS: Attagene TRANS-FACTORIAL HepG2 Assay for human Constitutive Androstane Receptor (CAR) (AID 2282969); conditions: HepG2 Attagene TRANS-FACTORIAL CAR reporter;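 note: activators raise reporter mRNA above DMSO so AC50 marks induction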
Procedure, shortened: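 Signal is reporter mRNA induction relative to DMSO, measured 24 h after dosing by RT-PCR with fluorescent primer extension and capillary electrophoresis. Human HepG2 liver cells carried transiently transfected chimeric NR-Gal4/GAL4-UAS reporter constructs.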

[3] = target: Estrogen receptor (Homo sapiens) (UniProt P03372); assay: ATG_ERa_TRANS: Attagene TRANS-FACTORIAL HepG2 Assay for human Estrogen Receptor alpha (ERa) (AID 2282970); conditions: HepG2 Attagene TRANS ERa GAL4 reporter, mRNA
Procedure, shortened: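 Reporter transcripts were measured 24 h after dosing by RT-PCR with fluorescent primer extension and capillary electrophoresis. The system is transiently transfected HepG2 expressing exogenous NR-Gal4 chimeras driving GAL4-UAS reporters; DMSO is the baseline.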

[4] = target: X-box-binding protein 1 (Homo sapiens) (UniProt P17861); assay: ATG_Xbp1_CIS: Attagene CIS-FACTORIAL HepG2 Assay for human X-box Binding Protein 1 (XBP1) (AID 2282972; active = hit-call score of the fitted dose curve at least 0.9, where 1 is the maximum; inactive = score below 0.9); conditions: HepG2 XBP1 cis-element reporter, Attagene multiplex; actives raise or lower the signal
Procedure, shortened: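 Reporter transcripts were quantified by RT-PCR with fluorescent primer extension and capillary electrophoresis after 24 h chemical exposure. Cells: transiently transfected HepG2 carrying cis-regulated reporter constructs; data fitted bidirectionally relative to DMSO.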

[5] = ATG_GAL4_TRANS: Attagene TRANS-FACTORIAL HepG2 Assay for GAL4 (Internal Marker) (AID 2282976); conditions: HepG2 Attagene TRANS GAL4 internal marker reporter
Procedure, shortened: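 In transfected human HepG2 liver cells dosed 24 h, GAL4 reporter mRNA serves as a baseline marker. Detection by RT-PCR with fluorescent capillary electrophoresis, activity fitted upward relative to DMSO.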

[6] = target: Glucocorticoid receptor (Homo sapiens) (UniProt P04150); assay: ATG_GR_TRANS: Attagene TRANS-FACTORIAL HepG2 Assay for human Glucocorticoid Receptor (GR) (AID 2282978); conditions: HepG2 Attagene TRANS GR reporter, mRNA transcription;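 note: activators score as hits since higher reporter transcript over DMSO is fitted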
Procedure, shortened: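 HepG2 transient transfection, multiple reporter units, GAL4-UAS under NR-GAL4 chimera control. 24 h treatment. Reporter mRNA by RT-PCR/CE fluorescence, DMSO as negative control.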

[7] = target: Oxysterols receptor LXR-beta (Homo sapiens) (UniProt P55055); assay: ATG_LXRb_TRANS: Attagene TRANS-FACTORIAL HepG2 Assay for human Liver X Receptor beta (LXRb) (AID 2282981); conditions: HepG2 Attagene TRANS GAL4-LXRb reporter, mRNA
Procedure, shortened: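 After 24 h of chemical treatment, transfected HepG2 cells yield total RNA; reporter cDNA is PCR-amplified, FAM-labelled, HpaI-cut and run on capillary electrophoresis. Signal reflects chimeric LXRb-Gal4 activity on GAL4-UAS reporters.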

[8] = target: Hepatocyte nuclear factor 4-alpha (Homo sapiens) (UniProt P41235); assay: ATG_HNF4a_TRANS: Attagene TRANS-FACTORIAL HepG2 Assay for human Hepatocyte Nuclear Factor 4 alpha (HNF4a) (AID 2282982); conditions: HepG2 HNF4a transactivation reporter, mRNA readout
Procedure, shortened: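 Multiplexed reporter assay: transfected HepG2, 24 h exposure, total RNA → oligo(dT) RT → PCR → 6-FAM extension → HpaI digest → CE fluorescence. DMSO = negative control.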

[9] = ATG_M_06_TRANS: Attagene TRANS-FACTORIAL HepG2 Assay for M06 Transcription Factor (Internal Marker) (AID 2282983); conditions: HepG2 Attagene TRANS M06 internal marker reporter;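 note: reporter transcript level by RT-PCR then capillary electrophoresis fluorescence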
Procedure, shortened: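 Background-control reporter readout: after 24 h chemical exposure of transiently transfected HepG2 (GAL4-UAS reporter units), mRNA quantified by RT-PCR with fluorescent labeling and capillary electrophoresis. Gain-of-signal fitting against DMSO baseline.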

[10] = ATG_M_32_TRANS: Attagene TRANS-FACTORIAL HepG2 Assay for M32 Transcription Factor (Internal Marker) (AID 2282984); conditions: HepG2 Attagene TRANS M32 internal marker reporter;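 note: transcript level of a background control reporter unit measured by RT-PCR and capillary electrophoresis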
Procedure, shortened: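 Cell-based TRANS-format assay in HepG2: exogenous chimeric GAL4 reporter units transiently expressed, compounds applied 24 h. Reporter mRNA detected by RT-PCR plus capillary electrophoresis; this readout is an internal background marker.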

[11] = target: Transcriptional activator Myb (Homo sapiens) (UniProt P10242); assay: ATG_Myb_CIS: Attagene CIS-FACTORIAL HepG2 Assay for human Myeloblastosis (Myb) Proto-Oncogene Transcription Factor (AID 2282986; active = hit-call score of the fitted dose curve at least 0.9, where 1 is the maximum; inactive = score below 0.9); conditions: HepG2 Attagene CIS-FACTORIAL Myb reporter transcription; actives raise or lower the signal
Procedure, shortened: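 Multiplexed cis-reporter system in HepG2: transient transfection, 24 h treatment, mRNA readout by RT-PCR and capillary electrophoresis. Both increases and decreases are scored versus DMSO negative control.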

[12] = target: Nuclear respiratory factor 1 (Homo sapiens) (UniProt Q16656); assay: ATG_NRF1_CIS: Attagene CIS-FACTORIAL HepG2 Assay for human Nuclear Respiratory Factor 1 (NRF1) Orphan Gene (AID 2282987; active = hit-call score of the fitted dose curve at least 0.9, where 1 is the maximum; inactive = score below 0.9); conditions: HepG2 NRF1 cis-element reporter, Attagene multiplex; actives raise or lower the signal
Procedure, shortened: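 Endogenous factor activity was captured via cis-element-driven reporter transcripts in HepG2 cells. Following 24 h chemical treatment, transcripts were quantified by RT-PCR and capillary electrophoresis.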

[13] = ATG_NFI_CIS: Attagene CIS-FACTORIAL HepG2 Assay for human Nuclear Factor I (NFI) (AID 2282989; active = hit-call score of the fitted dose curve at least 0.9, where 1 is the maximum; inactive = score below 0.9); conditions: HepG2 cis-regulatory reporter, NFI response element transcription; actives raise or lower the signal
Procedure, shortened: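 Read-out: reporter mRNA via RT-PCR plus capillary electrophoresis with fluorescence detection. Transiently transfected HepG2 (endogenous TF activity on cis promoters), 24 h compound exposure; gain or loss of signal fitted against DMSO.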

[14] = target: Steroid hormone receptor ERR1 (Homo sapiens) (UniProt P11474); assay: ATG_ERRa_TRANS: Attagene TRANS-FACTORIAL HepG2 Assay for human Estrogen-Related Receptor alpha (ERRa) (AID 2282971); conditions: HepG2 Attagene TRANS reporter, ERRa transactivation
Procedure, shortened: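 Reporter transcripts from ERRa-Gal4 chimera activity measured in transiently transfected human HepG2 cells 24 hours after dosing, using RT-PCR with 6-FAM primer extension, HpaI digestion and capillary electrophoresis; DMSO is baseline.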

[15] = ATG_M_19_TRANS: Attagene TRANS-FACTORIAL HepG2 Assay for M19 Transcription Factor (Internal Marker) (AID 2282974); conditions: HepG2 Attagene TRANS-FACTORIAL M19 internal marker reporter
Procedure, shortened: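 Gain-of-signal in reporter mRNA, relative to DMSO, was scored from capillary electrophoresis fluorescence. HepG2 cells carried transiently transfected multiple reporter transcription units and were incubated with test chemicals for 24 h.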

[16] = target: Bile acid receptor (Homo sapiens) (UniProt Q96RI1); assay: ATG_FXR_TRANS: Attagene TRANS-FACTORIAL HepG2 Assay for Farnesoid X Receptor (FXR) (AID 2282979); conditions: HepG2 Attagene TRANS FXR-GAL4 reporter transcription;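 note: hits raise reporter mRNA above DMSO so AC50 marks FXR activation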
Procedure, shortened: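 Reporter transcripts from transfected HepG2 cells were measured 24 h after dosing, using RT-PCR with capillary electrophoresis of 6-FAM-labelled fragments. The read-out reflects activity of exogenous FXR-Gal4 chimera on GAL4-UAS units, with induction relative to DMSO.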

[17] = target: Oxysterols receptor LXR-alpha (Homo sapiens) (UniProt Q13133); assay: ATG_LXRa_TRANS: Attagene TRANS-FACTORIAL HepG2 Assay for human Liver X Receptor alpha (LXRa) (AID 2282980); conditions: HepG2 Attagene TRANS reporter, LXRa transactivation
Procedure, shortened: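 Chemical-induced reporter mRNA measured by RT-PCR with fluorescent labelling and capillary electrophoresis after 24 h dosing of transiently transfected HepG2 cells expressing exogenous NR-Gal4 chimeras; increases scored against DMSO baseline.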

[18] = target: Nuclear receptor subfamily 4 group A member 2 (Homo sapiens) (UniProt P43354); assay: ATG_NURR1_TRANS: Attagene TRANS-FACTORIAL HepG2 Assay for human Nuclear Receptor Related Protein 1 (NURR1) (AID 2282985); conditions: HepG2 Attagene TRANS reporter, mRNA readout
Procedure, shortened: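 Measures transcriptional activation by an exogenous NR-Gal4 chimera in transfected HepG2 liver cells. After 24 h, reporter RNA is reverse-transcribed, amplified and resolved by capillary electrophoresis; DMSO defines baseline.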

[19] = target: Estrogen-related receptor gamma (Homo sapiens) (UniProt P62508); assay: ATG_ERRg_TRANS: Attagene TRANS-FACTORIAL HepG2 Assay for human Estrogen-Related Receptor gamma (ERRg) (AID 2282977); conditions: HepG2 Attagene TRANS reporter, ERRg transactivation;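 note: hits increase reporter signal over DMSO so potencies reflect activators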
Procedure, shortened: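 Readout: fluorescent reporter-mRNA fragments resolved by capillary electrophoresis after RT-PCR and HpaI cut. Cells: transiently transfected HepG2 carrying GAL4-UAS reporters driven by exogenous NR-Gal4 chimeras, dosed 24 h. Activity fitted upward relative to DMSO baseline.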

Measured: AC50

Chain of Bile acid receptor (Homo sapiens) (Q96RI1 whole entry, looked up, the tested form may be a part): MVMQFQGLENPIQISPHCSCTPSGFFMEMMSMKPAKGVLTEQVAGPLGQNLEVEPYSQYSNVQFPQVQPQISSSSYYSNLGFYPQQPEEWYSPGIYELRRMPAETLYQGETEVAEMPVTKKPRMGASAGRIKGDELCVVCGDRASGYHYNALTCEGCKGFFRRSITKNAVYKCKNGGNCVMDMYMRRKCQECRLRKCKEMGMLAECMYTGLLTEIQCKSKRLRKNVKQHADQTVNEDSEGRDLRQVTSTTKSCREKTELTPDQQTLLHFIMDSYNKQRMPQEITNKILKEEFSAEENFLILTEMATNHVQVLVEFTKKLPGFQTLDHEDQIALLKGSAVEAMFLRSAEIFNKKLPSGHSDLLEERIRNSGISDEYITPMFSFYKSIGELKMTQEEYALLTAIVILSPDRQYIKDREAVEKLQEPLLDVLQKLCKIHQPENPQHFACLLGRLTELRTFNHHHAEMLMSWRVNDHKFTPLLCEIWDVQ
Chain of Oxysterols receptor LXR-beta (Homo sapiens) (P55055 whole entry, looked up, the tested form may be a part): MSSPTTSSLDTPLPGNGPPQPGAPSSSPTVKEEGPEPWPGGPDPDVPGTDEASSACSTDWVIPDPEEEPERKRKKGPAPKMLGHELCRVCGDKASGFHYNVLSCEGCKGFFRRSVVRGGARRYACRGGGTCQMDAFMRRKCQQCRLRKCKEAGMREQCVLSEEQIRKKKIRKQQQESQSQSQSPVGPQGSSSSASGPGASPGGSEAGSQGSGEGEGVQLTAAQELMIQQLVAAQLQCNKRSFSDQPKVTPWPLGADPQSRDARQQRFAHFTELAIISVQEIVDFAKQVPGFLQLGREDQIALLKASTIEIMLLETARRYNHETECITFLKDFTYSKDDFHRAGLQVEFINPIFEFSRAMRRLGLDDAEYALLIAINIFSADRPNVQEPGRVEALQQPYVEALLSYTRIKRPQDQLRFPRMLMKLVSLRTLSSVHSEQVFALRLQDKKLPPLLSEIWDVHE
Chain of Nuclear respiratory factor 1 (Homo sapiens) (Q16656 whole entry, looked up): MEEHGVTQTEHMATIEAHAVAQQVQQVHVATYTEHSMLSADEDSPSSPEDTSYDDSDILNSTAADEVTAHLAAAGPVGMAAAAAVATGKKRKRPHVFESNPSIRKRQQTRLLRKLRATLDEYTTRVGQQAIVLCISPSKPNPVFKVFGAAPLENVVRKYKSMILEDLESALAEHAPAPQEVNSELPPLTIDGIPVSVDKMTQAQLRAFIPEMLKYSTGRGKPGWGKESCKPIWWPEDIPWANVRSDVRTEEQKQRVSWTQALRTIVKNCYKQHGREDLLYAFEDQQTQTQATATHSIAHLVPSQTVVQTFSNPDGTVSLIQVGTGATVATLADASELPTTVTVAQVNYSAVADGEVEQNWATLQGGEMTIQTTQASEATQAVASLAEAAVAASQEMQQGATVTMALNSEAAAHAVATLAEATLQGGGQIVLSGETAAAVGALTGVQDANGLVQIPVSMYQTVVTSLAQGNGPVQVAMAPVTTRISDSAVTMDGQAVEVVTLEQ
Chain of Oxysterols receptor LXR-alpha (Homo sapiens) (Q13133 whole entry, looked up, the tested form may be a part): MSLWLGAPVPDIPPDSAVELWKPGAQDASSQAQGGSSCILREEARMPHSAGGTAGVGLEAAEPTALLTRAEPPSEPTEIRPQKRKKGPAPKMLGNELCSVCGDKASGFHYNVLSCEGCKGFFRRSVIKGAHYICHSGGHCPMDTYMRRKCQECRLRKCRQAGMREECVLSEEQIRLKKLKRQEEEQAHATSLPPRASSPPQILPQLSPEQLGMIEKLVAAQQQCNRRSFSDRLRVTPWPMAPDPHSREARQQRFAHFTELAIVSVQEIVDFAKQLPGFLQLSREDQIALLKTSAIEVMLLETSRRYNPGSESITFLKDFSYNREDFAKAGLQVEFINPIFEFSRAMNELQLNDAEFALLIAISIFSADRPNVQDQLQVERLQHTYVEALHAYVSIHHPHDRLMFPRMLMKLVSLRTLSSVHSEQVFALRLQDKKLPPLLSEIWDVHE
Chain of Hepatocyte nuclear factor 4-alpha (Homo sapiens) (P41235 whole entry, looked up): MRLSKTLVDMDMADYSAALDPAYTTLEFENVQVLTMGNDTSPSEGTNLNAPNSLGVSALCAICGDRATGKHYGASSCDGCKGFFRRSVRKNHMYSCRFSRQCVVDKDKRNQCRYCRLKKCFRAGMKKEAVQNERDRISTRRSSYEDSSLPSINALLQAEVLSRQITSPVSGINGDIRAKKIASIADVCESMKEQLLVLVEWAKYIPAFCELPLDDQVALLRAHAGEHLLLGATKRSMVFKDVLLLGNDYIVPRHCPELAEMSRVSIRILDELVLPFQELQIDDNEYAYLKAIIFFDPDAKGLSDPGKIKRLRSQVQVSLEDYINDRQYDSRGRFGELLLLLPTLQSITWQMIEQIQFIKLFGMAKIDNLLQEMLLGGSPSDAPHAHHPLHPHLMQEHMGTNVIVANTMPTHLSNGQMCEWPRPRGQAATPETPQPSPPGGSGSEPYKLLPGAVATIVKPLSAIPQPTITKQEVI
Chain of X-box-binding protein 1 (Homo sapiens) (P17861 whole entry, looked up): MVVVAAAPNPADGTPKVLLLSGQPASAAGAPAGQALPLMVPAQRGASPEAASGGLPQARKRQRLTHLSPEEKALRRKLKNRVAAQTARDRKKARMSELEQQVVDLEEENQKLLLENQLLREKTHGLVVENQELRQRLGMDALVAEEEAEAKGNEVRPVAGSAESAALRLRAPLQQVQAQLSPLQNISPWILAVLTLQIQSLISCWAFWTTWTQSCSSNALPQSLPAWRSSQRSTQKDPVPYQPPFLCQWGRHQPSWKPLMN
Chain of Estrogen receptor (Homo sapiens) (P03372 whole entry, looked up, the tested form may be a part): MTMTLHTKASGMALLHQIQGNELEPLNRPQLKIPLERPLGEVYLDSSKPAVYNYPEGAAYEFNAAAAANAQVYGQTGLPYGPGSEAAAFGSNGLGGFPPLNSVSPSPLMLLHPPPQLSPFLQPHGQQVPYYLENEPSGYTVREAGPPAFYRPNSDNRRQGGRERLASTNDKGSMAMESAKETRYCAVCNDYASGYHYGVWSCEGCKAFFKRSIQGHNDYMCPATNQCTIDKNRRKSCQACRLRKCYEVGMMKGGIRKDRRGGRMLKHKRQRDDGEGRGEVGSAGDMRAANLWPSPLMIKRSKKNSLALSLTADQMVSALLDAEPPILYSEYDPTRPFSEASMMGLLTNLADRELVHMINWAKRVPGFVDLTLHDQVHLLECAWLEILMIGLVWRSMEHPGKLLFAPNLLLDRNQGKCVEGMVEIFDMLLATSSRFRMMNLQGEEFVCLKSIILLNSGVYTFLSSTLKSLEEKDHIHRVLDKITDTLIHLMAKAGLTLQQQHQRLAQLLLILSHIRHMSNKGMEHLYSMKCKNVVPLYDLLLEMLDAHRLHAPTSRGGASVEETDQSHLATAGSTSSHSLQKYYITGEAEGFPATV
Chain of Nuclear receptor subfamily 1 group I member 3 (Homo sapiens) (Q14994 whole entry, looked up, the tested form may be a part): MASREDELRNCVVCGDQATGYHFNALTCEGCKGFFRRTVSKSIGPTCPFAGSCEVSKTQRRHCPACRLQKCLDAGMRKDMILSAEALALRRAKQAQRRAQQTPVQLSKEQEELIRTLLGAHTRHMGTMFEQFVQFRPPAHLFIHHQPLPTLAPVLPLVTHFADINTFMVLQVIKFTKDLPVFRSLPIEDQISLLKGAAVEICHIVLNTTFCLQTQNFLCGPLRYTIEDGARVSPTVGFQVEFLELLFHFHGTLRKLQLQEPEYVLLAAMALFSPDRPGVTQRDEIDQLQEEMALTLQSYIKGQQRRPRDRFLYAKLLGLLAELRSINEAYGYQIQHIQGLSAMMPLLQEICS
Chain of Nuclear receptor subfamily 4 group A member 2 (Homo sapiens) (P43354 whole entry, looked up, the tested form may be a part): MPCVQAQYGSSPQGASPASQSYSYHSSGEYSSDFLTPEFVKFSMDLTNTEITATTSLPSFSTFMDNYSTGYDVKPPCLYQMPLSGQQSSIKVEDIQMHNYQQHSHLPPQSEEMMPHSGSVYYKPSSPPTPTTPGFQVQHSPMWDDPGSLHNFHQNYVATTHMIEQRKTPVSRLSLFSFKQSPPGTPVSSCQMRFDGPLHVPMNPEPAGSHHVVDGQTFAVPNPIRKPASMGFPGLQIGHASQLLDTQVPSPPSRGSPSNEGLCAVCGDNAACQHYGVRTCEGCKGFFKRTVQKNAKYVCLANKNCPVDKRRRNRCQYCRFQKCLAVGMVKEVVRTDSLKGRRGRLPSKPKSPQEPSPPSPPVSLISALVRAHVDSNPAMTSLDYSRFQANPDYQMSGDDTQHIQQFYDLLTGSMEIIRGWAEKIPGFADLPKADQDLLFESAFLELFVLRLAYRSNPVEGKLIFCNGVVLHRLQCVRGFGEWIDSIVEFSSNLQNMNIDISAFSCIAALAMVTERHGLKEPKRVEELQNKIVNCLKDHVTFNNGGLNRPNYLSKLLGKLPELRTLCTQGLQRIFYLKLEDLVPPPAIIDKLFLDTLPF
Chain of Transcriptional activator Myb (Homo sapiens) (P10242 whole entry, looked up): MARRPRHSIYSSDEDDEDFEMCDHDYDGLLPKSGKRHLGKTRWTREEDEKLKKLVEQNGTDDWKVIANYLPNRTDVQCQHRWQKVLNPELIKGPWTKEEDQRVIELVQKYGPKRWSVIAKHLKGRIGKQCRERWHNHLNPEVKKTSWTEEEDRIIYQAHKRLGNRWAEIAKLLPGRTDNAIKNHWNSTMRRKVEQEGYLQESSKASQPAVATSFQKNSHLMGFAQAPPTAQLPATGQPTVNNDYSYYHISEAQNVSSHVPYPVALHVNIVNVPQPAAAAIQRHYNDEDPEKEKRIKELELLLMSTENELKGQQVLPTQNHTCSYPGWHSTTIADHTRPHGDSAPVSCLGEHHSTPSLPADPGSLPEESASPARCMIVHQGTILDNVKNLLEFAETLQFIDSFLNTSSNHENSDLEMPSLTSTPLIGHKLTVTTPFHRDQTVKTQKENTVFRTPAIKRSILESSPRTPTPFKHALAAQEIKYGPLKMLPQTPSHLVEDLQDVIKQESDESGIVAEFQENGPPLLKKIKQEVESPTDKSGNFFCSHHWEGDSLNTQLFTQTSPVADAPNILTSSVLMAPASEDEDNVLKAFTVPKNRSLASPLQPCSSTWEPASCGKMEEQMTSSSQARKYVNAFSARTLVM

CCOC=C(C(=O)OCC)C(=O)OCC
not listed: [14] | [15] | [16] | [17] | [18] | [19]
inactive: all other assays above

Nc1ccc(O)c(C(=O)O)c1
active: [3] 44.6 µM
not listed: [4] | [5] | [7] | [9] | [19]
inactive: all other assays above

COCN(COC)c1nc(N(COC)COC)nc(N(COC)COC)n1
inactive: [1] | [2] | [4] | [16] | [7] | [8] | [9] | [11] | [12] | [13]
active: [3] 49.3 µM

COc1ccc(C#N)cc1
inactive: [1] | [2] | [3] | [4] | [6] | [7] | [8] | [10] | [11] | [13]

O=S(=O)(O)C(F)(F)C(F)(F)C(F)(F)C(F)(F)C(F)(F)C(F)(F)C(F)(F)C(F)(F)C(F)(F)C(F)(F)F
not listed: [4] | [5] | [7] | [15] | [17]
inactive: all other assays above

O=C(Nc1ccc(Cl)c(Cl)c1)c1cc(Cl)cc(Cl)c1O
active: [1] 2.27 µM | [3] 6.62 µM | [4] 1.72 µM | [16] 3.82 µM
not listed: [5] | [9] | [14] | [15] | [18]
inactive: all other assays above

C[C@]12CC[C@@H]3c4ccc(O)cc4CC[C@H]3[C@@H]1C[C@@H](O)[C@@H]2O
active: [1] 27.1 µM
inactive: [1] | [4] | [15] | [6] | [8] | [10] | [11] | [12] | [13]

O=C(CC(=O)C(F)(F)C(F)(F)C(F)(F)F)c1cccs1
inactive: [1] | [3] | [14] | [15] | [19] | [6] | [16] | [17] | [7] | [8] | [9] | [10] | [18] | [11] | [12] | [13]
active: [1] 11 µM | [11] 50 µM

FC(F)(F)C(F)(F)C(F)(F)Br
not listed: [9] | [14] | [17] | [18] | [19]
inactive: all other assays above

CC1COCc2cc3c(cc21)C(C)(C)C(C)C3(C)C (configuration not stated)
active: [1] 50.7 µM | [3] 11.8 µM | [11] 162 µM | [13] 170 µM
inactive: [2] | [6] | [16] | [17] | [7] | [9] | [18] | [12]

CCN(CC)CC
not listed: [7] | [8] | [9] | [14] | [15] | [19]
inactive: all other assays above

NNc1nc(-c2ccc([N+](=O)[O-])cc2)cs1
not listed: [4] | [5] | [6] | [9] | [10] | [14] | [15]
inactive: all other assays above

C=CC(=O)OCCC(F)(F)C(F)(F)C(F)(F)C(F)(F)C(F)(F)C(F)(F)F
inactive: [1] | [2] | [19] | [6] | [16] | [9] | [18] | [11] | [12] | [13]
active: [3] 12.8 µM

CC1=CC(=O)c2ccccc2C1=O
not listed: [5] | [6] | [9] | [10] | [15] | [16] | [18]
inactive: all other assays above

CC(C)C=O
not listed: [3] | [9] | [16]
inactive: all other assays above

CCN(CCC#N)c1ccccc1
not listed: [3] | [4] | [7] | [8] | [14] | [19]
inactive: all other assays above

O=C(O)CN(CCCN(CC(=O)O)CC(=O)O)CC(=O)O
inactive: [1] | [2] | [4] | [16] | [7] | [8] | [9] | [11] | [13]

O=C(O)C(=O)O
not listed: [3] | [5] | [14] | [16] | [18] | [19]
inactive: all other assays above

CC(C)(C)C1CCCCC1O (configuration not stated)
not listed: [3] | [10] | [12] | [14] | [17] | [18] | [19]
inactive: all other assays above
